Laboratory results published in PubChem BioAssay AID652128 (Broad Institute, 2013).
The list shows a part of the results. Inconclusive results are not listed. Calls of active or inactive are those of the source.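 How the source made its calls: active means fitted half-maximal concentration for signal loss at or below twice the highest dose tested, in every separate run (actives reach about 64 µM in these data); inconclusive means runs disagree, or flat partial signal loss, or poor fit; inactive means the rest.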

assay: DNA binders displacing acridine orange – biochemical, fluorescence polarization, cherry-pick, artefact control for RAD52 inhibitor project, dose response (AID 652128); details: Salmon sperm DNA/acridine orange FP displacement, DNA binding

Structure (SMILES) | AC50 | outcome
COc1ccc2[nH]c3c(C)c4cc[n+](C)cc4c(C)c3c2c1 | 4.3 µM (active) | –
CN1CCN(c2nc(Nc3ccc(O)cc3)nc3ccccc23)CC1 | – | inactive
CN(C)CCNC(=O)c1ccc(-c2cn3c(-c4ccc(Oc5ccccc5)cc4)cnc3cn2)cc1 | – | inactive
CN(Cc1ccccc1F)c1cc2c(c3c1ccn3C)C1CCC2O1 (configuration not stated) | – | inactive
CC(=O)Nc1ccc(Nc2c3ccccc3nc3ccccc23)cc1 | 7.66 µM (active) | –
CCN(CC)CCCNC(=O)c1cc2c(=O)[nH]c3ccc(C)cc3c2s1 | 49.6 µM (active) | –
CCN1CCCC1CNC(=O)c1ccc2c(c1)NC(=O)/C(=C\c1ccccc1F)S2 (configuration not stated) | – | inactive
CC(C)[C@@H](C)/C=C/[C@@H](C)[C@H]1CC[C@@H]2[C@]1(C)CCC1[C@]23C=C[C@]2(C[C@@H](O)CC[C@]12C)N(c1ccc([N+](=O)[O-])cn1)O3 (some centres not stated) | – | inactive
CCN(CC(=O)Nc1ccc(NC(C)=O)cc1)C(=O)C1CC(=O)N(c2ccc3c(c2)OCCO3)C1 (configuration not stated) | – | inactive
Cc1cccc(-c2nc3ccc(C(=O)NCCN4CCN(C)CC4)cc3nc2-c2cccc(C)c2)c1 | – | inactive
CCN(CC)CCC(c1ccc2c(c1)OCO2)c1c(OC)cc(OC)c2c(-c3ccccc3)cc(=O)oc12 (configuration not stated) | – | inactive
NCCCCCC(=O)N/N=C/c1ccc2nccnc2c1 | – | inactive
CC(=O)c1cccc(-c2cnc3c(NC=O)cc(-c4ccc(N5CCN(C)CC5)cc4)cn23)c1 | – | inactive
CN(C)CCN1CCN(c2cc(-c3cccc(Cl)c3)nc3ccnn23)CC1 | – | inactive
NC(N)=Nc1nc(-c2ccccc2)c2cc(Cl)ccc2n1 | – | inactive
Cn1ccc(=Nc2ccc(NC(=O)c3ccc(N=c4ccn(C)c5ccc([N+](=O)[O-])cc45)cc3)cc2)cc1 | – | inactive
COc1ccc2sc(N(CCCN(C)C)C(=O)c3ccc(S(=O)(=O)N(C)C4CCCCC4)cc3)nc2c1 | – | inactive
O=C(/C=C/c1cn(-c2ccccc2)nc1-c1ccc2c(c1)OCCO2)NCCCN1CCOCC1 | – | inactive
CCN(CC)CCOc1ccc2c(c1)C(=NNC(=O)c1ccccn1)c1cc(OCCN(CC)CC)ccc1-2 | 4.27 µM (active) | –
COc1ccc(NC(=O)C2C3CCC(O3)C2C(=O)O)cc1OC (configuration not stated) | – | inactive
Cc1ccc2c(c1)C1CN(C)CCC1N2S(=O)(=O)c1ccc(Oc2ccc([N+](=O)[O-])cc2)cc1 (configuration not stated) | – | inactive
CCN(CC)CCn1c2ccc(Cl)cc2c2nc(C)sc21 | – | inactive
C=Cn1cc[n+](CC(=O)c2ccc(OC)c(OC)c2)c1 | – | inactive
CC(=O)Nc1ccc(CNc2nc(NCCN(C)C)nc3cc(-c4ccccc4)sc23)cc1 | – | inactive
Cc1c(CCOC(=O)CC23CC4CC(CC(C)(C4)C2)C3)sc[n+]1Cc1ccc([N+](=O)[O-])cc1 | – | inactive
COc1ccc(CC(N)c2csc(NC(=O)Nc3ccc(C(C)C)cc3)n2)cc1 (configuration not stated) | – | inactive
CCN(CC)CCNC(=O)c1ccc(NC(=O)c2cc(-c3ccncc3)nc3ccccc23)cc1 | – | inactive
